Screens from PubChem BioAssay.
pCIP destab = lowers stability of the mouse p/CIP coactivator protein | AID 1984 | decrease of EGFP signal, % at 10 µM | F442A p/CIP-EGFP cells, EGFP fluorescence, 16 h | Q05BA5 | 290,000 compounds, 0.01% hits;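 active = EGFP signal decrease of at least 30% at 10 µM or well 3 SD below plate mean, unless failing retest; inactive = the rest, including hits failing retest or dose response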
MsrA inhibitor = inhibits bovine methionine sulfoxide reductase A | inhibition, % at 15.5 µM | 360,000 compounds, 0.75% hits | AID 651718 | purified bovine MsrA, absorbance read-out; in the data active = inhibition above about 4.5%
MsrA act = activates bovine MsrA enzyme. purified bovine MsrA, absorbance read-out. activation, % at 10.6 µM. 360,000 compounds, 0.3% hits. AID 602163; in the data active = activation above about 7.5%
14-3-3 Bad PPI = disrupts binding of bovine 14-3-3 zeta to phospho-Bad peptide. 220,000 compounds, 0.71% hits. inhibition, % at 21.7 µM. TR-FRET 14-3-3zeta/Dy647-pBad peptide displacement, 1 h. P63103;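 active = inhibition above about 70%, limit read from the data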
Target sequence (P63103 whole entry, looked up): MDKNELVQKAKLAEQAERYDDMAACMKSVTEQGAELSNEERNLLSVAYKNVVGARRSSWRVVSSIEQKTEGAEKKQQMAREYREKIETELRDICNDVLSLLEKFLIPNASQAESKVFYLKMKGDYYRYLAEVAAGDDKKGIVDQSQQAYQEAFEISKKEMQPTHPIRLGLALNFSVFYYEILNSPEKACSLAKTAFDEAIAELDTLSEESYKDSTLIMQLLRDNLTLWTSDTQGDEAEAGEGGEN
MsrA activ conf = bovine methionine sulfoxide reductase A activation confirmed; purified bovine MsrA, absorbance read-out; AID 602270; shares compounds with MsrA act; activation, % at 10.6 µM; 1,000 compounds, 12% hits; in the data active = activation above about 4%;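 note: enzyme coupled to thioredoxin and thioredoxin reductase with NADPH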
Hits are given with their value; - = inactive; . = not tested or not shown. In the library only some 1.4% were active in any assay of this set; here they are far more common.

SMILES	pCIP destab	MsrA inhibitor	MsrA act	14-3-3 Bad PPI	MsrA activ conf
COc1ccc2[nH]c3c(c2c1)CCN1C(=O)C(CC(=O)NCCCN(C)C)C[C@H](C(=O)N2CCCCC2)[C@@]31C (stereo partly drawn)	.	-	-	.	.
CC(C)C[C@H](NC(=O)C1CCCC1)C(=O)N1CCC[C@H]1C(=O)NCc1ccccc1	.	-	.	.	.
CCOC(=O)c1ccc(-n2ccnc2)c(NC(=O)c2ccc(Cl)cc2)c1	-	-	8.1	-	-
COc1ccc(/C=C/C(=O)NC(=S)Nc2ccc(S(=O)(=O)Nc3cc(OC)ncn3)cc2)cc1	-	-	-	-	.
Cc1ccc(OCC(=O)Nc2sc3c(c2C#N)CC(C)(C)NC3(C)C)cc1	-	-	-	-	.
Cn1c(=O)c2cc(NC(=O)CCc3ccccc3)ccc2n1Cc1cccc(C(F)(F)F)c1	.	-	7.8	.	-
C[C@H](O)[C@@H]1C(=O)N2CCc3c([nH]c4ccccc34)[C@@H]2C[C@@H]1N(C)Cc1ccc(Cl)cc1	.	-	7.8	.	-
CCCCc1c(-c2ccccc2OC)ncn1C(C)c1ccccc1 (stereo not drawn)	.	-	.	.	.
CC(=O)Nc1ccc(NC(=O)CC(C)n2ccnc2)cc1 (stereo not drawn)	-	-	8.5	.	-
CC(=O)c1c(C)nc(C)nc1NC(=O)Cc1ccccc1	-	-	-	-	.
O=C(COC(=O)c1ccc([N+](=O)[O-])s1)NCCc1ccccc1	.	.	26	.	16
O=C(CCCn1c(=S)[nH]c2cc3c(cc2c1=O)OCO3)N1CCN(c2ccccn2)CC1	-	-	18	-	-
COC(=O)c1ccc(NC(=O)[C@H](C)NC(N)=O)cc1	-	-	23	-	-
O=C(COC(=O)c1ccc([N+](=O)[O-])s1)NC(=O)NCc1ccccc1	-	-	15	-	-
Cc1[nH]c(-c2ccc(F)cc2)cc1C(=O)N1CCN(c2ccc(Cl)cc2)CC1	-	-	8.3	.	-
O=C(NCc1cccnc1)C(=O)NCC1OCCN1S(=O)(=O)c1ccc(F)cc1 (stereo not drawn)	-	-	8.4	-	-
N#Cc1ccccc1NC(=O)CSc1ccc([N+](=O)[O-])cn1	-	-	-	-	.
O=P(c1ccccc1)(c1ccccc1)c1ccc(O)cc1	-	-	-	.	.
CCOC(=O)C(=O)N(C)c1c(CC)nc2c(OCCC3CCCCC3)cccn12	.	-	8.2	.	-
CCOC(=O)C1(C)CCN1C(=O)COc1ccc(C(C)(C)C)cc1 (stereo not drawn)	.	-	8.2	.	-
CCOC(=O)C1CCN(S(=O)(=O)c2ccc3c(c2)CC(C)N3C(=O)C2CCC2)CC1 (stereo not drawn)	-	-	-	.	.
CCOC(=O)c1c(C)[nH]c(C(=O)OCCOc2ccc(Cl)cc2)c1C	-	-	-	-	.
COc1ccc(-n2cc(CN3CCC(OC)CC3)c(-c3cccc(F)c3)n2)cc1	-	-	8.2	-	-
N#CCOC(=O)c1cc(S(=O)(=O)N2CCCCC2)ccc1N1CCOCC1	.	-	12	.	-
COc1ccccc1NC(=O)CN1CCN(c2ccc(F)cc2)CC1	.	-	-	.	.
SMILES	pCIP destab	MsrA inhibitor	MsrA act	14-3-3 Bad PPI	MsrA activ conf
Cc1ccc(-c2csc3n[nH]c(=S)n23)cc1	-	-	12	-	-
CN(C)CCCNC(=O)c1ccccn1	-	-	-	-	.
O=C1/C(=C/c2ccc(O)cc2)SC(=S)N1CC1CCCO1 (stereo not drawn)	-	-	11	-	-
CCCCNC(=O)C1CC(=O)N(CCC(C)C)C1 (stereo not drawn)	-	-	-	.	.
CSC1=NC(=O)/C(=C/c2ccc(SC)cc2)S1	-	-	-	-	.
Cc1cc(NC(=O)c2ccc(Cl)cc2)n(CCOC(=O)c2ccc(Cl)cc2)n1	-	-	9.1	-	-
CCn1c(SCC(=O)N2CCN(S(=O)(=O)c3ccccc3)CC2)nnc1-c1cccs1	-	-	9.6	-	-
COc1ccccc1-c1ccc2c(c1)[C@@H]1C[C@H]3[C@@H](CN1CC2)[C@H](C)ON3C	.	-	.	.	.
O=C1c2ccccc2C(=O)c2c1ncn2-c1ccccc1	-	-	-	-	.
Cc1c(CCC(=O)NCCCn2ccnc2)c(=O)oc2c(C)c3oc4c(c3cc12)CCCC4	-	.	-	.	.
CCOC(=O)CSc1ncnc2c1nnn2-c1ccc(F)cc1	-	-	-	-	.
CC(=O)C1=C(O)C(=O)N(c2cc(C(C)(C)C)on2)C1c1ccc(C(C)C)cc1 (stereo not drawn)	-	.	-	-	.
O=c1[nH]c(-[n+]2ccc3ccccc3c2)c(/C=N/N=C(\[O-])c2ccccc2)s1	-	-	-	.	.
O=C1CN(C(=O)COC(=O)c2ccc([N+](=O)[O-])s2)c2ccccc2N1	.	.	41	.	21
COc1ccc(N(C(=O)Cn2nnc(-c3ccccc3F)n2)C(C(=O)NCC2CCCO2)c2ccc(Cl)cc2)cc1 (stereo not drawn)	-	-	-	-	.
COc1ccc(CN(Cc2cccnc2)S(=O)(=O)c2ccc(-n3cnnn3)c(OC)c2)cc1	-	-	8.1	.	-
Cc1nn(CC(=O)NCCCN2CCOCC2)c(C)c1[N+](=O)[O-]	-	-	14	-	-
O=C1c2ccccc2C(=O)c2[nH]cnc21	-	-	12	-	6.7
COc1cccc(NC(=O)COC(=O)CCn2c(C)csc2=O)c1	.	-	9.2	.	-
CC(=O)Nc1nc(-c2ccc(Cl)cc2)nc(C)c1C(C)=O	-	-	8.9	86	-
COc1ccccc1CC(=O)NCC1CCCO1 (stereo not drawn)	-	-	8.4	-	-
COc1ccc(/C(O)=C2/C(=O)C(=O)N(CCCN(C)C)C2c2cccnc2)cc1 (stereo not drawn)	-	.	.	.	.
O=C(c1cc(Cl)c(=O)n(Cc2ccccc2)c1)N1CCOCC1	-	-	9.2	-	-
CS(=O)(=O)c1cc([N+](=O)[O-])c(Sc2nc3ccccc3[nH]2)c([N+](=O)[O-])c1	-	-	8.0	87	10
Cn1nnnc1SCC(=O)N1CCc2ccccc21	-	-	17	-	-
SMILES	pCIP destab	MsrA inhibitor	MsrA act	14-3-3 Bad PPI	MsrA activ conf
COc1ccccc1C(=O)NCCC(=O)N1CC=C(c2ccccc2)CC1	.	-	-	.	.
C[C@H](c1ccccc1)N1C[C@@H](COCc2ccccc2)Oc2cccc(Oc3ccccc3)c2S1(=O)=O	.	-	.	.	.
COC(=O)c1ccc2c(=O)n(Cc3ccc(C(=O)NCCCN4CCC(C)CC4)cc3)c(=S)[nH]c2c1	-	-	-	-	.
Cc1cc(C)n2c(SCC(=O)N(CCC#N)c3ccc4c(c3)OCCO4)nnc2n1	.	-	-	.	.
O=C(COC(=O)c1ccc([N+](=O)[O-])s1)c1ccc[nH]1	.	-	27	.	9.5
CCCN(CCC)Cc1c(C(=O)N/N=C/C(C)=C\c2ccco2)nnn1-c1nonc1N	-	-	-	.	.
CCN(CC)S(=O)(=O)c1ccc(NC(=O)CNC2CCCCC2)cc1	-	-	8.4	.	-
O=C(NCc1ccco1)C(=O)NN=Cc1ccccc1O	.	-	.	.	.
CC(C)[C@H](NC(=O)c1ccccc1)C(=O)OCc1nc2scc(-c3ccccc3)c2c(=O)[nH]1	-	-	13	-	6.3
O=C(COC(=O)c1ccc([N+](=O)[O-])s1)NNC(=O)c1ccccc1	.	.	22	.	9.0
CN(C)CCN(CC1CCCN(Cc2ccccc2F)C1)C(=O)c1ccc(F)cc1 (stereo not drawn)	-	-	-	.	.
Cc1cc(Nc2cccc(C(F)(F)F)c2)cc(=O)n1-c1cccc(C(F)(F)F)c1	.	-	.	.	.
